Screening results (PubChem)
An excerpt weighted towards active compounds, which were near 13% of everything screened.
HCV inh: blocks hepatitis C virus. 340,000 compounds, 3.4% hits. AID 651820. Huh7.5.1 HCVcc-Cre infection, luciferase reporter, 44 h. Potency, µM (titrated, usually from 41.8 µM), actives largely listed as inhibitors; active means well fitted inhibition curve with a large enough effect; inconclusive means small, poorly fitted or top-dose-only effect, or another doubt; inactive means no such curve, though single readings can be large or run the other way
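Seed cells (1,000/well) for 4 h; treat with compound and infect with HCVcc-Cre, moi about 0.5. Incubate 44 h, then detect luciferase activity.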
Marburg entry inh: inhibitors of Marburg virus binding or cell entry. AID 540276. Potency, µM (doses to about 37.8 µM), most hits filed as inhibitors. 300,000 compounds, 1.8% hits. Marburg virus pseudotyped entry inhibition, cell reporter; calls by dose curve; tested in HEK293 cells
Shiga toxin inh: inhibitors of Shiga toxin in Vero cells. Vero cells, Shiga toxin protein synthesis inhibition reporter. inhibition, % at 38.7 µM. 290,000 compounds, 9.2% hits; in the data active means inhibition mostly above about 28%, no sharp cut-off; inactive means mostly below about 43%
LASV entry inh: inhibitors of Lassa virus binding or cell entry; Lassa virus pseudotype entry inhibition, cell reporter; Potency, µM (series often up to 37.9 µM), usual class: inhibitors; 300,000 compounds, 1.2% hits; AID 540256; calls by dose curve; tested in HEK293 cells; further: nearly all actives have a fitted effect of over 50% in size
CHX counter: counter-screen for Shiga toxin inhibitors: cycloheximide protein synthesis inhibition; max response, %; 300,000 compounds, 12% hits; cell reporter, cycloheximide protein synthesis inhibition counterscreen; in the data active means max response mostly above about 13%, no sharp cut-off; inactive means mostly below about 14%; further: read at 38.3 µM for the half of the compounds with a filed dose
FMDV antiviral: blocks foot and mouth disease virus; Potency, µM (highest dose often 57.9 µM), hits mostly inhibitors; FMDV antiviral cell-based qHTS; 410,000 compounds, 1.2% hits; calls by dose curve; tested in HEK293T cells; further: read-out not given here; nearly all actives have a fitted effect of over 45% in size
Hits are given with their value; - = inactive; ? = inconclusive; . = no result shown; + = active, no number.

SMILES	HCV inh	Marburg entry inh	Shiga toxin inh	LASV entry inh	CHX counter	FMDV antiviral
Cn1cc(Cl)c(C(=O)Nc2nc3ccc(Cl)cc3s2)n1	-	-	71	?	57	.
CCOC(=O)c1cc(NC(=O)Nc2ccccn2)c(C)nc1C	-	.	-	.	27	-
CCn1c(SCC(=O)Nc2ccc(OC)cc2)nc2nc3c(cc2c1=O)CCCC3	?	?	-	-	-	-
O=C(NCc1ccccn1)Nc1ccc(Br)cc1	-	.	28.8	.	12.5	-
COc1ccc(/C=C/C(=O)NCCCn2ccnc2)cc1	-	?	-	-	-	-
COc1ccc(-c2nn(-c3cccc([N+](=O)[O-])c3)c3c2cnc2cc4c(cc23)OCO4)cc1	.	.	.	-	.	-
Cc1cc(-n2c(C)cc(C(=O)CSc3nncn3C)c2C)no1	?	-	.	-	.	-
O=C(N/N=C/c1cc2ccccc2nc1Cl)c1ccncc1	-	-	-	-	-	-
O=C(Nc1ccc2oc(-c3ccncc3)nc2c1)c1ccccc1F	-	-	63	-	-	-
COc1ccccc1C(=O)NC(=S)Nc1ccc(Cc2ccncc2)cc1	?	.	42	.	20	-
Cc1ccccc1NC(=O)C(NS(=O)(=O)c1ccc2c(c1)c(=O)n(C)c(=O)n2C)c1ccccc1 (stereo not given)	-	.	-	.	-	-
COC(=O)Cc1c(C)c2ccc(OCC(=O)N3CCCC3)c(C)c2oc1=O	?	-	-	-	-	-
CCc1cccc2c(C(=O)COC(=O)c3ccc(O)cc3)c[nH]c12	?	-	53.1	?	36.9	-
CCn1c(=O)cc(SCC(=O)N2CCN(C3CCCCC3)CC2)c2ccccc21	?	-	-	-	-	-
Cc1ccc2c(c1)c1c(c(=O)n(Cc3ccccc3)c(=O)n1CC(=O)Nc1ccccc1C)n2C	.	.	.	-	.	-
COC(=O)CNc1nc(-c2ccncc2)nc2ccccc12	-	-	-	?	-	-
O=C(NC(=S)Nc1cccnc1Cl)c1ccco1	-	.	55.0	.	21.2	-
O=C1c2ccc(Oc3ccc([N+](=O)[O-])cc3)cc2C(=O)N1CCCO	-	-	-	-	-	-
COc1ccc(Nc2nc(CC(C)=O)ns2)cc1	-	-	68	?	27	-
CN(Cc1ccccc1)C(=O)CSc1nc2ccccc2c(=O)n1Cc1ccco1	?	6.5µM	-	5.8µM	38	.
CC(C)C(NC(=O)c1ccccc1)C(=O)OCc1cc([N+](=O)[O-])cc2c1OCOC2 (stereo not given)	?	-	-	.	-	-
Cc1cc(-c2ccccc2)nn1-c1nc2c(c(=O)[nH]c(=O)n2C)n1C	-	?	-	-	-	-
CCN(CC)c1ccc(/C=N/NC(=O)c2cnccn2)cc1	-	?	108	?	42	-
CCCCN1CCc2c([nH]c3ccc(C)cc23)C1=O	-	-	132.4	?	69.6	-
O=C(Nc1cccnc1)OC1CCCC1	-	?	-	-	22.1	-
SMILES	HCV inh	Marburg entry inh	Shiga toxin inh	LASV entry inh	CHX counter	FMDV antiviral
COc1cc(Cl)c(C)cc1NCC(=O)Nc1cccc(S(=O)(=O)N2CCCC2)c1	?	.	.	.	.	-
N#Cc1ccc(/C=C/C(=O)c2ccccc2)cc1	-	.	46.8	.	20.4	-
O=C(Nc1nnc(C2CC2)s1)c1cccnc1Oc1ccc(Cl)cc1	-	.	-	.	-	-
COCCCNC(=S)N/N=C/c1ccc(OC)cc1	-	?	-	-	10	-
Cc1ccc(NC(=O)CCn2cccc2)cc1	?	-	-	-	-	-
COc1ccc(S(=O)(=O)N(C)CC(=O)Nc2ccc3c(c2)OCO3)cc1OC	?	-	-	-	7.8	-
O=Cc1c(NCc2cccc(F)c2)c2ccccc2[nH]c1=O	-	-	-	-	-	-
CSc1nc(-c2ccc(Cl)cc2)nn1C(=O)c1ccco1	-	-	65	-	62	-
Cc1ccc2[nH]c3c(=O)n(CCCN4CCOCC4)cnc3c2c1	-	-	-	-	-	-
CC(C)OC(=O)CCC(=O)Nc1ccc(F)cc1	-	-	-	-	-	-
CS(=O)(=O)c1ccc(Nc2nc(C(N)Cc3ccc(C(F)(F)F)cc3)cs2)cc1 (stereo not given)	.	.	.	.	.	-
COc1ccc(-c2csc(NC(=O)c3c(OC)cccc3OC)n2)cc1	?	-	-	-	-	-
CC(=O)Nc1ccc(NC(=O)Nc2ccccc2C)cc1	-	.	-	.	-	-
COc1cc(C(=O)O/N=C(\N)c2ccncc2)cc(OC)c1OC	-	-	-	-	-	.
Cc1ccccc1-c1nc(CS(=O)(=O)CC(=O)NCCCN2CCOCC2)c(C)o1	-	-	-	-	-	-
Cn1cnc([N+](=O)[O-])c1Sc1nc2ccccc2[nH]1	-	-	-	?	-	?
CN(C)c1ccc(C(=S)NCc2ccco2)cc1	-	?	+	?	84.7	15.8µM
Cc1cccc(/C=N/NC(=O)c2cccc(Cl)c2)n1	-	-	-	-	16.3	-
CCCn1cnc2sc(CC)cc2c1=O	-	-	52	-	30	-
O=C1CCCc2nc3c(cc21)C(O)Oc1ccccc1-3 (stereo not given)	-	-	-	-	-	-
O=C(NC(c1cccnc1)C(F)(F)F)c1cc(COc2ccc3c(c2)CCCC3)on1 (stereo not given)	4.5µM	.	100	.	46	-
O=C1c2ccccc2CN1CCSC(=S)N1CCOCC1	-	-	81	?	74	-
O=C(N/N=C/C(Br)=C/c1ccccc1)c1cccnc1	-	?	66	?	38	-
O=C(Nc1ccc(N2CCCCC2)cc1)c1ccccc1	?	?	88.4	7.3µM	-	.
Cn1cccc1/C=N\NC(=O)Cc1ccc(Br)c2ccccc12	10µM	.	-	.	-	?
SMILES	HCV inh	Marburg entry inh	Shiga toxin inh	LASV entry inh	CHX counter	FMDV antiviral
Cc1ccc(C2C(C#N)=C(N)N(c3cccnc3)C3=C2C(=O)CCC3)s1 (stereo not given)	-	-	51.0	-	-	-
Cc1nc(N)sc1-c1csc(Nc2cccc(O)c2)n1	?	-	-	-	13.7	-
O=C(Cc1noc2ccccc12)Nc1ccc2ccccc2c1	-	?	69	-	32	-
COc1cc(NC(=O)c2ccc(NC(=O)N3CCSc4ncccc43)cc2)cc(OC)c1	.	.	.	-	.	?
Cc1cc(C)n(-c2ccc(C(=O)OCC(=O)Nc3cc(S(C)(=O)=O)ccc3Cl)cc2)n1	-	.	.	.	.	-
Cc1ccc(CNS(=O)(=O)c2ccccc2[N+](=O)[O-])cc1	-	-	-	-	29.4	-
Cc1ccc(NCC(=O)N=Nc2c(O)n(C)c3ccccc23)cc1	-	?	56.1	?	15.0	-
O=C(CSc1cn(CCNC(=O)c2cccs2)c2ccccc12)NC1CCCCC1	?	-	-	.	-	-
CC(=O)Nc1sc(N/N=C\c2ccccc2Cl)nc1-c1cccs1	-	-	82	-	73	-
